Experimental findings from PubChem BioAssay (NCATS) are described below.

The structures appear in SMILES notation. Results filed as inconclusive are left out. Activity calls are given as the source filed them. Calls follow the shape of the dose curve; as a rule, active = well fitted inhibition curve with a large enough effect; inconclusive = small, poorly fitted or top-dose-only effect; inactive = no such curve, though single readings can be large or run the other way.

In one test the target is Retinaldehyde dehydrogenase 3 (Homo sapiens) (UniProt P47895). The test is described as follows: qHTS for Inhibitors of the Aldehyde Dehydrogenase Family (ALDH1A3) Primary screen (AID 2061315).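 Also: plate controls were DMSO vehicle for no effect and reference inhibitor for full effect.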 To be noted: ALDH inhibition qHTS; series mostly up to 56 µM; activity change, negative = inhibition: at the top concentration. A general note: qHTS replaces the single test concentration by a dilution series.
With `CN1C(=O)[C@]23CC4C(C)(C)[C@@]5(C[C@@]41CN2CC[C@@]3(C)O)C(=O)Nc1c5ccc2c1OC=CC(C)(C)O2` (some centres not stated), the “activity change, negative = inhibition” value is 17.4% [at 28 µM] (inactive).
For `CN1CN(c2ccccc2)C2(CCN(CCCC(=O)c3ccc(F)cc3)CC2)C1=O`, the “activity change, negative = inhibition” value was -27.6% (inactive).
With `C[C@]12CC[C@@H]3c4ccc(OC(=O)N(CCCl)CCCl)cc4CC[C@H]3[C@@H]1CC[C@@H]2OP(=O)(O)O`, the “activity change, negative = inhibition” value is 34.1% (inactive).
The same measure, in the same setting: the same measure for `c1cncc(OC[C@@H]2CCN2)c1`: -18.4% (inactive); for `O=C(C[C@@H]1NCCC[C@H]1O)Cn1cnc2ccccc2c1=O`: -18.5% (inactive).
Consider `CCC(C)/C=C(C)/C=C/C1=CC2=C(Cl)C(=O)C(C)(OC(C)=O)C(=O)C2=CO1` (configuration not stated), for which the “activity change, negative = inhibition” value was 15.7% (inactive).
As to `CC(=O)OCC1=C(C(=O)O)N2C(=O)[C@@H](N)[C@H]2SC1`, the “activity change, negative = inhibition” value was 34.5% (inactive).
On to `CC(C)OC(=O)c1ccnc2cc(C(OCCN3CCCCC3)c3ccccc3Cl)sc12` (configuration not stated), for which the “activity change, negative = inhibition” value is -1.6% (inactive).

Test system in a further test: not listed separately
The test is described as follows: BET inhibitor-based combinations targeting novel dependencies in MECOM-rearranged (r) AML: SET-2 cell line (AID 2202231). Also: nearly all actives have a fitted effect of over 35% in size. Also: potency is read from the fitted curve at half-maximal effect.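 As to viability: plate controls were DMSO treated cells for no effect and wells without cells for full effect.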 To be noted: SET-2 AML cells viability, CellTiter-Glo luminescence, 48 h; viability: hits give low values, concentration not given here. The gist of the method:
(§1)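 Readout: CellTiter-Glo luminescence. Exposure: 48 h, 11 concentrations, 500 cells/well. Metric: AUC and within-line Z-AUC after DMSO/empty-well normalization.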
On the technique in general: Cellular ATP, detected with luciferase, serves as a proxy for viable cell number.
In general, viability refers to a read-out of living cells in per cent, often relative to untreated cells. As for `CCOC(=O)c1c(C(C#N)=CN)c2ccc(Cl)c(Cl)c2n1C`, the viability was 114% (inactive).
`Cc1ncc(OC[C@@]2(c3cccc(F)c3)C[C@H]2C(=O)Nc2ccc(F)cn2)c(C)n1`: the viability was 92.7% (inactive).
Turning to `O=C1CC[C@@]2(O)[C@H]3Cc4ccc(O)c5c4[C@@]2(CCN3CC2CC2)[C@H]1O5`, the viability is 123% (inactive).
Still for that read-out and setting: next, `C[C@]12Cc3cn[nH]c3C[C@@H]1CC[C@@H]1[C@@H]2CC[C@@]2(C)[C@H]1CC[C@]2(C)O`: 57.3% (inactive).
Take `Clc1ccccc1C(c1ccccc1)(c1ccccc1)n1cccn1`: the viability was 90.1% (inactive).
For `C[C@]12CC[C@@H]3c4ccc(OC(=O)N(CCCl)CCCl)cc4CC[C@H]3[C@@H]1CC[C@@H]2OP(=O)(O)O`, the viability was 112% (inactive).
In the case of `Cc1sc2c(c1C)C(c1ccc(Cl)cc1)=N[C@@H](CC(=O)OC(C)(C)C)c1nnc(C)n1-2`, the Potency is 0.59 µM (active).
As to `COCC1(CO)C(=O)C2CCN1CC2` (configuration not stated), the Potency was 26.3 µM (active).
In the case of `C[C@]12CCC(=O)C(O)=C1CC[C@@H]1[C@@H]2CC[C@]2(C)C(=O)CC[C@@H]12`, the viability is 97.8% (inactive).
For `CC1=C(O)C(=O)C=C2C1=CC=C1[C@@]2(C)CC[C@@]2(C)[C@@H]3C[C@](C)(C(=O)O)CC[C@]3(C)CC[C@]12C`, the Potency is 0.934 µM (active).
For `COc1cccc2c1C(=O)c1c(O)c3c(c(O)c1C2=O)C[C@@](O)(C(=O)CO)CC3OC1CC(N2CCOC(OC)C2)C(O)C(C)O1` (some centres not stated), the Potency is 0.0033 µM (active).
On the same count and under the same terms, next, `N=c1c2c(-c3ccccc3)c(-c3ccccc3)n(Cc3ccccc3)c2ncn1C1CCC(O)CC1` (configuration not stated): 1.32 µM (active).
As for `CN1[C@H]2CC(O)C[C@H]1[C@H]1O[C@H]12` (some centres not stated), the viability is 118% (inactive).
Same read-out and setting: the same measure for `c1ccc2c(CN3CCNCC3)cccc2c1`: 115% (inactive); for `C[C@@H]1CC[C@H]2[C@@H](C)C(=O)O[C@@H]3O[C@@]4(C)CC[C@@H]1[C@]32OO4`: 93.5% (inactive).
`C[C@]12CC[C@@H]3[C@@H](CCC4=CC(=O)CC[C@@H]43)[C@@H]1CC[C@@H]2OC(=O)CCc1ccccc1`: the viability is 104% (inactive).
Regarding `CN[C@@H]1Cc2cccc3[nH]c(=O)n(c23)C1`, the viability is 120% (inactive).
Consider `CN(C)CCN(C)CCc1ccc(Cl)c(Cl)c1`, for which the viability is 103% (inactive).
On the same count and under the same terms, next, `COC1(CS(=O)c2ccccc2)CCN(CCc2c[nH]c3ccc(F)cc23)CC1` (configuration not stated): 110% (inactive); `O=S(=O)(F)Cc1ccccc1`: 112% (inactive).
Consider `COc1ccc(C(=O)c2c(C)n(CCN3CCOCC3)c3cc(I)ccc23)cc1`, for which the Potency was 13.2 µM (active).
In the case of `CCN1C[C@]2(OC(=O)c3ccccc3NC(C)=O)CC[C@H](OC)[C@@]34[C@H]5CC6[C@@H](OC)C[C@](O)(C(C[C@@H]23)[C@@H]14)[C@@]5(O)[C@@H]6OC`, the viability is 104% (inactive).

Test system in the next test: not listed separately
Nature of the test: BET inhibitor-based combinations targeting novel dependencies in MECOM-rearranged (r) AML: OCI-AML3 cell line (AID 2202232). Also: nearly all actives have a fitted effect of over 35% in size. Also: potency is read from the fitted curve at half-maximal effect.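 As to viability (% of control): plate controls were DMSO vehicle wells for no effect and wells without cells for full effect.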 To be noted: CellTiter-Glo luminescence, 48 h; Potency: OCI-AML3 viability; series mostly up to 46 µM; viability (% of control): at the top concentration. The gist of the method:
as §1
Take `Fc1ccc(C(OCCN2CCN(CCCc3ccccc3)CC2)c2ccc(F)cc2)cc1`: the Potency was 29.5 µM (active).
Turning to `Cc1ncc(OC[C@@]2(c3cccc(F)c3)C[C@H]2C(=O)Nc2ccc(F)cn2)c(C)n1`, the “viability (% of control)” value is 86.7% (inactive).
Turning to `O=c1[nH]c2ccccc2n1C1CCN(Cc2ccc(-c3[nH]c4cc5ncnc5cc4nc3-c3ccccc3)cc2)CC1`, the Potency was 9.34 µM (active).
On to `COC[C@@H](NC(C)=O)C(=O)NCc1ccccc1`, for which the “viability (% of control)” value is 121% (inactive).
On to `COc1ccc(C(=O)c2c(C)n(CCN3CCOCC3)c3ccccc23)cc1`, for which the Potency is 3.72 µM (active).
Take `C[C@]12CC[C@@H]3c4ccc(OC(=O)N(CCCl)CCCl)cc4CC[C@H]3[C@@H]1CC[C@@H]2OP(=O)(O)O`: the “viability (% of control)” value is 109% (inactive).
For the compound `Cc1sc2c(c1C)C(c1ccc(Cl)cc1)=N[C@@H](CC(=O)OC(C)(C)C)c1nnc(C)n1-2`, the Potency was 0.263 µM (active).
Regarding `O=S(=O)(CC1CS1)c1ccc(Oc2ccccc2)cc1` (configuration not stated), the Potency was 16.6 µM (active).
As to `C[C@]12CCC(=O)C(O)=C1CC[C@@H]1[C@@H]2CC[C@]2(C)C(=O)CC[C@@H]12`, the “viability (% of control)” value is 92.4% [at 92.2 µM] (inactive).
`CCCC[N+]1(C)[C@H]2CC(OC(=O)[C@H](CO)c3ccccc3)C[C@H]1[C@H]1O[C@H]12` (some centres not stated): the “viability (% of control)” value is 113% (inactive).
For `CC1=C(O)C(=O)C=C2C1=CC=C1[C@@]2(C)CC[C@@]2(C)[C@@H]3C[C@](C)(C(=O)O)CC[C@]3(C)CC[C@]12C`, the Potency was 0.742 µM (active).
Still for that read-out and setting: next, `COc1cccc2c1C(=O)c1c(O)c3c(c(O)c1C2=O)C[C@@](O)(C(=O)CO)CC3OC1CC(N2CCOC(OC)C2)C(O)C(C)O1` (some centres not stated): 0.0047 µM (active).
Consider `Cc1sc2c(c1C)C(c1ccc(Cl)cc1)=NC(CC(N)=O)c1nnc(C)n1-2` (configuration not stated), for which the Potency is 0.0934 µM (active).
Same read-out and setting: the same measure for `C[C@@H]1C[C@@H]([C@H](O)CC2CC(=O)NC(=O)C2)C(=O)[C@@H](C)C1`: 1.66 µM (active); for `N=c1c2c(-c3ccccc3)c(-c3ccccc3)n(Cc3ccccc3)c2ncn1C1CCC(O)CC1` (configuration not stated): 8.33 µM (active).
For the compound `CN1[C@H]2CC(O)C[C@H]1[C@H]1O[C@H]12` (some centres not stated), the “viability (% of control)” value was 123% (inactive).
For the compound `COC1(CS(=O)c2ccccc2)CCN(CCc2c[nH]c3ccc(F)cc23)CC1` (configuration not stated), the Potency is 14.8 µM (active).
In the case of `O=S(=O)(F)Cc1ccccc1`, the “viability (% of control)” value is 93.5% (inactive).
Regarding `COc1ccc(C(=O)c2c(C)n(CCN3CCOCC3)c3cc(I)ccc23)cc1`, the Potency is 9.34 µM (active).
Consider `C[C@](O)(COc1ccc(C#N)cc1)C(=O)Nc1ccc(C#N)c(C(F)(F)F)c1`, for which the “viability (% of control)” value was 86.7% (inactive).
With `CC(C)(C)c1cc(C=C(C#N)C#N)cc(Br)c1O`, the Potency is 23.5 µM (active).
Regarding `CCN1C[C@]2(OC(=O)c3ccccc3NC(C)=O)CC[C@H](OC)[C@@]34[C@H]5CC6[C@@H](OC)C[C@](O)(C(C[C@@H]23)[C@@H]14)[C@@]5(O)[C@@H]6OC`, the “viability (% of control)” value is 121% (inactive).
